Compounds without any hit were thinned out: in the full panel of roughly 83,000, 20% have a hit.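 How to read the values: 0–100, growth inhibition (40 = 60% inhibited); 0, no net growth; -100 to 0, cell death (-40 = 40% of starting cells died; -100 = all dead).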 Values without a mark were called inactive. Activity calls are given as the source filed them. The calls were made as follows: active = growth percent below 10; inactive = the rest. Where a SMILES comes first, the peptide text is derived from it. [ ]: non-standard residue; d: D form. ξ: configuration not given here. ξD = NC(CC(=O)O)C(=O)O

Some test systems named below: NCI-H23 lung; NCI-H226 lung; NCI-H322M lung; HOP-62 NSCLC; NCI-H460 lung; HOP-92 NSCLC; NCI-H522 lung; A549/ATCC NSCLC; 786-0 renal; COLO 205 colon; DU-145 prostate; K-562 leukemia; MDA-MB-231 breast; RXF 393 renal; SF-268 CNS; SF-295 CNS; SF-539 CNS; UACC-257 melanoma; M14 melanoma; MALME-3M melanoma.
Assay in all cases: NCI-60 one-dose screen, 48 h (100 = growth as untreated, 0 = no growth, -100 = all killed)
What all share (details): 10 µM unless noted

For the molecule `O=C(CCl)N1c2ccccc2Sc2c1ccc1ccccc21`, the growth in the test with NCI-H23 lung was 48.6%; with NCI-H226 lung, 68.1%; in the test with NCI-H322M lung, 106%; in the test on HOP-62 NSCLC, 90.6%; in the test on NCI-H460 lung it was 81.7%; in the test on HOP-92 NSCLC, 64.6%. The growth is -79.2% (active) in the test with NCI-H522 lung; 95.2% in the test on A549/ATCC NSCLC; 88.9% with 786-0 renal; 65.7% in the test on COLO 205 colon; 93.9% in the test on DU-145 prostate; 55.7% in the test with K-562 leukemia. The growth in the test on MDA-MB-231 breast is 76.4%; in the test on RXF 393 renal, 70.4%; in the test on SF-268 CNS, 70.4%; with SF-295 CNS it was 94.5%; in the test on SF-539 CNS, 84.7%; in the test on UACC-257 melanoma, 89.4%. The growth with M14 melanoma was 61.1%.
On to `Cc1ccccc1NC(=O)Cc1csc2[n+]1C(=O)/C(=C/c1ccc([N+](=O)[O-])cc1)S2`, for which the growth with NCI-H23 lung was 93.1%; in the test on NCI-H226 lung, 91.1%; in the test on NCI-H322M lung, 103%; in the test with HOP-62 NSCLC it was 86.7%; in the test on NCI-H460 lung it was 104%; in the test on HOP-92 NSCLC, 79.5%. For the same molecule, the growth in the test on NCI-H522 lung is 86.3%; with A549/ATCC NSCLC it was 99.8%; in the test with 786-0 renal, 93.5%; in the test with COLO 205 colon it was 105%; in the test on K-562 leukemia, 88.3%; in the test with MALME-3M melanoma, 99.3%. The growth with MDA-MB-231 breast was 97.7%; in the test on RXF 393 renal it was 111%; in the test with SF-268 CNS, 95.9%; in the test on SF-295 CNS, 99.7%; with SF-539 CNS it was 104%; with UACC-257 melanoma it was 104%. Also, the growth with M14 melanoma was 85.8%.
`Nc1ccc(Oc2ccccc2)c(Cl)c1`: the growth is 108% with NCI-H23 lung; 94.2% in the test on NCI-H226 lung; 86.3% in the test on NCI-H322M lung; 86.6% in the test on HOP-62 NSCLC; 106% in the test with NCI-H460 lung; 82.6% with HOP-92 NSCLC. In addition, the growth is 108% in the test with NCI-H522 lung; 94.6% in the test on A549/ATCC NSCLC; 84.9% in the test on 786-0 renal; 96.2% in the test with COLO 205 colon; 104% in the test with DU-145 prostate; 115% with K-562 leukemia. Moreover, the growth was 111% in the test on MDA-MB-231 breast; 100% in the test on RXF 393 renal; 93% in the test on SF-268 CNS; 92.1% in the test on SF-295 CNS; 91.7% with SF-539 CNS; 94.7% in the test with UACC-257 melanoma. Moreover, the growth in the test with M14 melanoma is 94.6%.
With `NCC(=O)NC(CC(=O)O)C(=O)O` (stereo not drawn) (H-Gly-[ξD]-OH), the growth with NCI-H23 lung was 108%; in the test with NCI-H226 lung it was 100%; in the test on NCI-H322M lung, 104%; in the test on HOP-62 NSCLC it was 101%; with NCI-H460 lung, 110%; with HOP-92 NSCLC it was 100%. The growth in the test with NCI-H522 lung was 87.1%; in the test with A549/ATCC NSCLC, 103%; with 786-0 renal, 100%; in the test on COLO 205 colon it was 119%; in the test with DU-145 prostate, 105%; with K-562 leukemia it was 106%. Besides, the growth in the test on MALME-3M melanoma was 98.1%; in the test on RXF 393 renal, 109%; in the test on SF-268 CNS it was 107%; in the test with SF-295 CNS, 101%; with SF-539 CNS it was 99.3%; in the test with UACC-257 melanoma it was 96.5%. Also, the growth in the test on M14 melanoma is 104%.
With `CCOC(=O)C1=NN(c2ccccc2)C(=O)/C1=C\N1C(=O)/C(=C/c2cccc(O)c2)SC1=S`, the growth in the test on NCI-H23 lung was 87.8%; in the test with NCI-H226 lung, 103%; in the test with NCI-H322M lung, 98.9%; in the test with HOP-62 NSCLC, 84%; with NCI-H460 lung it was 103%; in the test on HOP-92 NSCLC it was 73.6%. The growth with NCI-H522 lung was 82.3%; with A549/ATCC NSCLC, 79.3%; with 786-0 renal, 98.8%; in the test with COLO 205 colon it was 114%; with DU-145 prostate, 96.8%; with K-562 leukemia, 100%. In addition, the growth in the test on MDA-MB-231 breast is 87.6%; with RXF 393 renal, 101%; in the test on SF-268 CNS it was 91.7%; in the test on SF-295 CNS, 104%; with SF-539 CNS, 107%; in the test with UACC-257 melanoma it was 98.3%. In addition, the growth in the test on M14 melanoma is 89.6%.
`CN(C)CC(C)(CN(C)C)C(=O)/C=C/c1c(Cl)cccc1Cl`: the growth is 45.9% in the test with NCI-H23 lung; 11.1% in the test with NCI-H226 lung; 70.6% with NCI-H322M lung; 94.6% in the test with HOP-62 NSCLC; 57.9% in the test with NCI-H460 lung; 40.1% in the test on HOP-92 NSCLC. Besides, the growth in the test on NCI-H522 lung was -80.9% (active); with A549/ATCC NSCLC it was 80.6%; in the test with 786-0 renal, -44% (active); in the test on COLO 205 colon it was 101%; in the test on DU-145 prostate, 36.4%; in the test on K-562 leukemia it was -8.43% (active). Besides, the growth with MALME-3M melanoma is -67.2% (active); in the test with RXF 393 renal, -80.8% (active); in the test with SF-295 CNS, 78.2%; in the test on SF-539 CNS it was -2.86% (active); in the test on UACC-257 melanoma, 52.5%; in the test with M14 melanoma, 12.7%.

The record behind these values is PubChem BioAssay (NCI).
